Results published in PubChem BioAssay.
Calls of active or inactive are those of the source.

How the values were obtained:
[1] = small molecules captured by biotinylated probe aFSTL3 – biochemical, small-molecule microarray, fluorescence 635/667, stem cell growth factor project, primary screen (AID 1064); conditions: higher = more signal;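 also: measures binding of the biotinylated anti-FSTL3 antibody to printed compounds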
[2] = binders from COS7 lysate, DM2A8 probe, primary screen, torsin A project, cell lysate, small-molecule microarray, fluorescence 635/667 (AID 1065); conditions: higher = more signal, COS7 lysate expressing mutant human TOR1A
[3] = small molecules captured by biotinylated probe aFGF2 – biochemical, small-molecule microarray, fluorescence 635/667, stem cell growth factor project, primary screen (AID 1067); conditions: higher = more signal;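 also: measures binding of biotinylated aFGF2 protein to printed compounds on slides; z-score merges feature fluorescence and signal-to-noise across triplicate slides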
[4] = small molecules captured by biotinylated probe aFGF10 – biochemical, small-molecule microarray, fluorescence 635/667, stem cell growth factor project, primary screen (AID 1071); conditions: higher = more signal;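 also: score merges 667 nm spot intensity and signal to noise from triplicate slides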
[5] = biological target: Neurogenic locus notch homolog protein 2 (Homo sapiens) (UniProt Q04721); assay: small molecules binding Notch2 protein – biochemical, small-molecule microarray, 635 nm fluorescence, stem cell growth factors, primary screen (AID 1073); conditions: higher = more signal
[6] = biological target: Pro-neuregulin-1, membrane-bound isoform (Homo sapiens) (UniProt Q02297); assay: small molecules binding neuregulin-1 protein – biochemical, small-molecule microarray, fluorescence 635/667, psychiatric disease protein project, primary screen (AID 1075); conditions: NRG1 binding, 635 nm fluorescence, higher = more signal;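 also: score combines 667 nm spot fluorescence with signal to noise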
Chain of Pro-neuregulin-1, membrane-bound isoform (Homo sapiens) (Q02297 whole entry, looked up, the tested form may be a part, canonical isoform): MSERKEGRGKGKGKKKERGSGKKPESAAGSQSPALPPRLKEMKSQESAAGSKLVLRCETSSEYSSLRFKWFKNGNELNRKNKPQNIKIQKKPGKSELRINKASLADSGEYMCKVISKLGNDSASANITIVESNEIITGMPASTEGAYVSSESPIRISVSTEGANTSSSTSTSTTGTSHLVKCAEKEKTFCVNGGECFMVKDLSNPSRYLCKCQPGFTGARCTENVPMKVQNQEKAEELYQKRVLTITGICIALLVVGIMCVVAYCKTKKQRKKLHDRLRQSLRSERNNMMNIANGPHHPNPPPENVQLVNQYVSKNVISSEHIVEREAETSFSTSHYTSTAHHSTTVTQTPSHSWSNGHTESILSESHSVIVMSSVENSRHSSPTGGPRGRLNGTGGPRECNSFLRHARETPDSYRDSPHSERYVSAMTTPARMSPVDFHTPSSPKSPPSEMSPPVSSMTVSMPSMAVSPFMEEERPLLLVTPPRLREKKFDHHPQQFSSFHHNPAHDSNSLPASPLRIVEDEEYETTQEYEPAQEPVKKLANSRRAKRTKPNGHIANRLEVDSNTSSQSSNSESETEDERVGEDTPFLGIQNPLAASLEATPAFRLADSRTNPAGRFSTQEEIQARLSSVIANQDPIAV

[7] = system: Neuregulin-1 EGF-like domain; assay: small molecules binding NRG1 EGF domain – biochemical, small-molecule microarray, 635 nm fluorescence, primary screen (AID 1081); conditions: higher = more signal;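 also: binding of the protein to compounds printed on small-molecule microarray slides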
[8] = FRG1 expression reporter modulators in myotubes – cell-based, C2C12 myotubes, firefly/Renilla luciferase, luminescence, FRG1 inhibition for FSHD, primary screen (AID 1084); conditions: FRG1 promoter luciferase, higher = more signal, called active from +8 up or from −8 down
[9] = small molecules captured by biotinylated probe aFST – biochemical, small-molecule microarray, fluorescence 635/667, stem cell growth factor project, primary screen (AID 1086); conditions: higher = more signal;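 also: score merges 667 nm fluorescence with signal-to-noise of each printed compound spot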
[10] = binders of probe aHhip on microarray, primary screen, stem cell growth factor project, biochemical, small-molecule microarray, fluorescence 635/667 (AID 1087); conditions: higher = more signal;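 also: score merges spot fluorescence at 667nm with spot signal to noise ratio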
[11] = system: PRMT1 (protein arginine N-methyltransferase 1); assay: small molecules binding arginine methyltransferase PRMT1 – biochemical, small-molecule microarray, 635 nm fluorescence, primary screen (AID 1088); conditions: higher = more signal;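 also: binding of Prmt1 protein to compounds spotted on small-molecule microarray slides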
[12] = growth effects on S. cerevisiae YJM789 – YJM789 clinical isolate, OD600, 24 h, basal, primary screen (AID 1089); conditions: higher = more signal, called active from +8 up or from −8 down;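 also: growth of clinical yeast isolate S. cerevisiae YJM 789 seeded 1000 cells per well; test concentration not given here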
[13] = S. pombe growth modifiers, basal conditions – strain 972, OD600, 24 h, no modulator, primary screen (AID 1090);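 also: basal condition with compound alone and no growth modifier present; test concentration not given here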; conditions: S. pombe 972 growth, higher = more signal, called active from +8 up or from −8 down
[14] = budding yeast growth modifiers under rapamycin – strain BY4716, OD600, 96 h, primary screen (AID 1091); also: test concentration not given here; conditions: S. cerevisiae BY4716 + rapamycin, higher = more signal, called active from +8 up or from −8 down
[15] = biological target: Torsin-1A-interacting protein 2 (Homo sapiens) (UniProt Q8NFQ8); assay: small molecules binding lysate-expressed LULL1 – cell lysate, human LULL1 lysate, 635/667 nm fluorescence, primary screen (AID 1092); conditions: small-molecule microarray, hLULL1 lysate binding, 635 nm fluorescence; higher = more signal;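 also: probe is lysate of COS7 cells overexpressing human LULL1; score merges per-feature 667 nm fluorescence with signal-to-noise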
Chain of Torsin-1A-interacting protein 2 (Homo sapiens) (Q8NFQ8 whole entry, looked up): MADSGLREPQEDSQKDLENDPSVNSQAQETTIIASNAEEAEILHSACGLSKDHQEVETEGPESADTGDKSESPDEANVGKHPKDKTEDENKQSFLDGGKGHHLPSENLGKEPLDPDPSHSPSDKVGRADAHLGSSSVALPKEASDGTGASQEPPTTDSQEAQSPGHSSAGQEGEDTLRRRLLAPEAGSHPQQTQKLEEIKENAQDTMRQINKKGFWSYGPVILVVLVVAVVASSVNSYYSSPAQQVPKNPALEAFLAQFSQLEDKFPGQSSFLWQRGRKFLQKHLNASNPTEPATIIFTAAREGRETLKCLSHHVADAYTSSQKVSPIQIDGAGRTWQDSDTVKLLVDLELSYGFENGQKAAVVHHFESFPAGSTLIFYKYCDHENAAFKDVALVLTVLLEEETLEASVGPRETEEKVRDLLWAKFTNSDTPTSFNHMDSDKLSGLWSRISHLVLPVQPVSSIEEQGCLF

[16] = optical density change of DRC41 E. coli – strain DRC41, OD650, 24 h, E. coli filamentation project, primary screen (AID 1093);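 also: MC1000 strain lacking acrAB efflux and sulA so SOS filamentation is blocked; test concentration not given here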; conditions: E. coli DRC41 growth, higher = more signal, called active from +8 up or from −8 down
[17] = probe aLefty2 binding to arrayed compounds – biochemical, biotinylated probe, 635/667 nm fluorescence, primary screen (AID 1094); conditions: small-molecule microarray, higher = more signal;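 also: score merges spot fluorescence near 667 nm with spot signal-to-noise ratio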
[18] = system: Noggin (protein binding on small-molecule microarray); assay: small molecules binding Noggin protein – biochemical, 635/667 nm fluorescence, primary screen (AID 1095); conditions: 635 nm fluorescence, higher = more signal;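 also: score merges 667 nm feature fluorescence with signal to noise over triplicate slides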
[19] = biological target: Neurogenic locus notch homolog protein 3 (Homo sapiens) (UniProt Q9UM47); assay: small molecules binding NOTCH3 protein – biochemical, 635/667 nm fluorescence, primary screen (AID 1096); conditions: small-molecule microarray, 635 nm fluorescence, higher = more signal
Chain of Neurogenic locus notch homolog protein 3 (Homo sapiens) (Q9UM47 whole entry, looked up): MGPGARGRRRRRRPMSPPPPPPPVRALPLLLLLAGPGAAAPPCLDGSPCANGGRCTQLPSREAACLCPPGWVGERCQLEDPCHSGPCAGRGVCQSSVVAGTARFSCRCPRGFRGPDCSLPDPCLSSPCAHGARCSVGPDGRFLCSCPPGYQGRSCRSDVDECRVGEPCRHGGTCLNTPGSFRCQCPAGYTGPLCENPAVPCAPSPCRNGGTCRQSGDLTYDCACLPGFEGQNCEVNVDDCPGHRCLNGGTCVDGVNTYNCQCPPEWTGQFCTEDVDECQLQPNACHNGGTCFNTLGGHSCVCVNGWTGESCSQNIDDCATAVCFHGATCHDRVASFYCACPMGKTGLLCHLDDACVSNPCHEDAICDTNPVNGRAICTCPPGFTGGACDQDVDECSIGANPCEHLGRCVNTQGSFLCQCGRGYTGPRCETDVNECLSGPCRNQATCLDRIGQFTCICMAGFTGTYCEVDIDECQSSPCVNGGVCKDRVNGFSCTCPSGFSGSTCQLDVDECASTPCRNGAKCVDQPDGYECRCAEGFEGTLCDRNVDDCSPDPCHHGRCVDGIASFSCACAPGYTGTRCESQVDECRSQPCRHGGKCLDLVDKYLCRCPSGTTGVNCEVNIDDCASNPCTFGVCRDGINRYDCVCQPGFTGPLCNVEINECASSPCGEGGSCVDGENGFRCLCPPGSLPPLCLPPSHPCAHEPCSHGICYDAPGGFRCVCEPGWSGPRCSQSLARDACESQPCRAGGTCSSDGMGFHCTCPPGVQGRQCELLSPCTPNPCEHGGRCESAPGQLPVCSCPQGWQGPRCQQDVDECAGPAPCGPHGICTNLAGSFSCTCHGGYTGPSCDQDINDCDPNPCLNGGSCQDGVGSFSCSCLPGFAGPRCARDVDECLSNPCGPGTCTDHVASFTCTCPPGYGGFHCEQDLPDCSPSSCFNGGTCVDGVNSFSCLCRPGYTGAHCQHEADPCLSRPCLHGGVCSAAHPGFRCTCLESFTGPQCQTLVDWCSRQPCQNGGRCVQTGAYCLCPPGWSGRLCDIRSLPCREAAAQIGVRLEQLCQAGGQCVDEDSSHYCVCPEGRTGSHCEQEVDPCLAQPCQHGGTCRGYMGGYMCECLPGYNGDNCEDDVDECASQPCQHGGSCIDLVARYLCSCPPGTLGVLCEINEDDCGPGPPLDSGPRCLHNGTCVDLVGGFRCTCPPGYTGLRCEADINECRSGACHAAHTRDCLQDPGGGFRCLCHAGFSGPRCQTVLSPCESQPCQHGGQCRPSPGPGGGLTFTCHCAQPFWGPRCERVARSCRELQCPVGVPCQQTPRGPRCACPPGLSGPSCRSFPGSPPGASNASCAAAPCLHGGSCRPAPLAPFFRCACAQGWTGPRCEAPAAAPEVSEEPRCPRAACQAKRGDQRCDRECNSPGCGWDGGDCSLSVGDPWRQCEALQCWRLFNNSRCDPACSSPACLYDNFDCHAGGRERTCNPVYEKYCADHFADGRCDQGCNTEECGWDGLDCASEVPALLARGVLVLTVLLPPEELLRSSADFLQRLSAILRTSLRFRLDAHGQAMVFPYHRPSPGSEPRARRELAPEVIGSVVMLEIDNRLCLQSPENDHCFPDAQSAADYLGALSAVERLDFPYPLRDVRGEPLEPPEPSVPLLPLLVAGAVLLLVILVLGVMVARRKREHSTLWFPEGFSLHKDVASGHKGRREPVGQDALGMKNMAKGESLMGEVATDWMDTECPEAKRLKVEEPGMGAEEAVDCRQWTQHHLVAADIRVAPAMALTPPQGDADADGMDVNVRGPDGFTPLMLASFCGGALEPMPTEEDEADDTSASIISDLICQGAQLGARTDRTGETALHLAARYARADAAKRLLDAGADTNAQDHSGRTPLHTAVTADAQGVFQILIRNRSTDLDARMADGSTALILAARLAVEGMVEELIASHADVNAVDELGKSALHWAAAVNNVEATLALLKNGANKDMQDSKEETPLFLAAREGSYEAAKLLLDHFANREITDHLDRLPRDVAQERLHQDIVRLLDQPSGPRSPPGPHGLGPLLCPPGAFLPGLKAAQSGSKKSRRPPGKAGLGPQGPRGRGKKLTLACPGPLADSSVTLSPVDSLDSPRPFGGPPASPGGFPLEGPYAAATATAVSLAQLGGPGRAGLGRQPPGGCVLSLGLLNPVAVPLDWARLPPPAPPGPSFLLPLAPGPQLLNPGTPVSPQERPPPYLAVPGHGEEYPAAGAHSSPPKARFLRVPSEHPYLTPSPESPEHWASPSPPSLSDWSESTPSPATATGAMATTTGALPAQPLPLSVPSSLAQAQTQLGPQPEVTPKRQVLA

[20] = probe aEGFR binding to arrayed compounds – biochemical, biotinylated probe, 635/667 nm fluorescence, primary screen (AID 1097); conditions: small-molecule microarray, higher = more signal;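 also: probe is a biotinylated anti-EGFR antibody binding compounds printed on slides; score combines fluorescence near 667 nm and signal to noise of each spot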

In the case of `COc1ccc([Si](C)(C)[C@@H]2[C@@H](CC(=O)N3Cc4ccccc4C[C@H]3CO)O[C@]3(C(=O)N(C)c4ccccc43)[C@H]2C)cc1`, the composite z-score [1] is reported as 0.279, the composite z-score [2] is reported as 0.56 and the composite z-score [3] is reported as 0.0331. For the same compound, the composite z-score [4] was 0.686, the composite z-score [5] was 0.356 and the composite z-score [6] was 0.969. For the same compound, the composite z-score [7] was 1.22, the z-score [8] was -4.24 (inactive) and the composite z-score [9] was 0.714. The composite z-score [10] was 0.202, the composite z-score [11] was 1.53 and the z-score [12] was -0.912 (inactive). For the same compound, the z-score [13] was 0.256 (inactive), the z-score [14] was 1.86 (inactive) and the composite z-score [15] was 1.83. For the same compound, the z-score [16] was -0.0789 (inactive), the composite z-score [17] was 0.279 and the composite z-score [18] was 1.84. For the same compound, the composite z-score [19] was 1.11 and the composite z-score [20] was -0.0052.

`CC(=O)c1ccc(C(O)C2C=CC3C(=O)N(c4ccccc4)C(=O)C3N2Nc2ccc(C#N)cc2)cc1` (stereo not given) gave a composite z-score [1] of 0.0415, a composite z-score [2] of 0.233 and a composite z-score [3] of -0.122. The composite z-score [4] was -0.0474, the composite z-score [5] was 0.833 and the composite z-score [6] was 1.5. For the same compound, the composite z-score [7] was 0.609, the z-score [8] was -0.0141 (inactive) and the composite z-score [9] was 0.766. For the same compound, the composite z-score [10] was -0.0645, the composite z-score [11] was 0.155 and the z-score [12] was -0.623 (inactive). For the same compound, the z-score [13] was 1.04 (inactive), the z-score [14] was 2.05 (inactive) and the composite z-score [15] was 3.76. The z-score [16] was -0.963 (inactive), the composite z-score [17] was -0.103 and the composite z-score [18] was -0.442. For the same compound, the composite z-score [19] was 0.352 and the composite z-score [20] was 0.0753.

Compound `O=C1C2C=CC(C(O)c3ccccc3)N(Nc3ccccc3F)C2C(=O)N1c1ccccc1` (stereo not given) has a composite z-score [1] of -0.283, a composite z-score [2] of 0.932 and a composite z-score [3] of 0.0248. It also gave a composite z-score [4] of 0.373, a composite z-score [5] of 0.99 and a composite z-score [6] of 0.801. The composite z-score [7] was 0.834, the z-score [8] was -2.14 (inactive) and the composite z-score [9] was 0.444. The composite z-score [10] was -0.191, the composite z-score [11] was 0.101 and the z-score [12] was 0.181 (inactive). The z-score [13] was 0.815 (inactive), the z-score [14] was 0.285 (inactive) and the composite z-score [15] was 2.61. The z-score [16] was -0.106 (inactive), the composite z-score [17] was -0.0381 and the composite z-score [18] was -0.0199. It also gave a composite z-score [19] of 0.023 and a composite z-score [20] of -0.067.

In the case of `CN1C(=O)C2C=CC(C(O)c3cccc(O)c3)N(Nc3ccccc3)C2C1=O` (stereo not given), the composite z-score [1] is reported as -0.0512, the composite z-score [2] is reported as -0.201 and the composite z-score [3] is reported as 0.0121. The composite z-score [4] was 0.518, the composite z-score [5] was 0.768 and the composite z-score [6] was 1.9. The composite z-score [7] was 1.25, the z-score [8] was 0.737 (inactive) and the composite z-score [9] was 0.495. The composite z-score [10] was 0.0808, the composite z-score [11] was -0.0187 and the z-score [12] was 0.637 (inactive). The z-score [13] was 1.62 (inactive), the z-score [14] was 1.1 (inactive) and the composite z-score [15] was 0.684. For the same compound, the z-score [16] was -0.509 (inactive), the composite z-score [17] was 0.0004 and the composite z-score [18] was 0.215. For the same compound, the composite z-score [19] was 0.764 and the composite z-score [20] was -0.0251.

With `COc1ccc(NC(=O)O[C@H]2[C@H](OC(=O)Nc3ccccc3)[C@@H](OC(=O)Nc3ccccc3)[C@@H](OC)O[C@@H]2CO)cc1` the composite z-score [1] was -0.279, the composite z-score [2] was 0.672 and the composite z-score [3] was -0.017. For the same compound, the composite z-score [4] was 1.27, the composite z-score [5] was 0.754 and the composite z-score [6] was 1.6. For the same compound, the composite z-score [7] was 1.26, the z-score [8] was 0.329 (inactive) and the composite z-score [9] was 0.23. The composite z-score [10] was -0.0618, the composite z-score [11] was 1.55 and the z-score [12] was 2.09 (inactive). The z-score [13] was -0.0554 (inactive), the z-score [14] was -0.758 (inactive) and the composite z-score [15] was 3.27. The z-score [16] was -0.633 (inactive), the composite z-score [17] was -0.0666 and the composite z-score [18] was 1.62. The composite z-score [19] was 0.822 and the composite z-score [20] was -0.0054.

For `CCOC(=O)C[C@H]1[C@H](OC(=O)c2cc3ccccc3oc2=O)[C@@H](NC(=O)Cc2ccc(OC)cc2)c2cc(OCCCO)ccc2N1C(=O)c1ccc2ccccc2n1`, the composite z-score [1] was -0.19, the composite z-score [2] was 0.648 and the composite z-score [3] was -0.127. For the same compound, the composite z-score [4] was 0.403, the composite z-score [5] was 0.848 and the composite z-score [6] was 0.35. For the same compound, the composite z-score [7] was 0.996, the z-score [8] was -1.07 (inactive) and the composite z-score [9] was 0.0814. The composite z-score [10] was -0.123, the composite z-score [11] was 0.268 and the z-score [12] was -0.724 (inactive). For the same compound, the z-score [13] was -0.138 (inactive), the z-score [14] was -0.0607 (inactive) and the composite z-score [15] was 0.773. The z-score [16] was 1.31 (inactive), the composite z-score [17] was -0.11 and the composite z-score [18] was 0.68. The composite z-score [19] was 1.15 and the composite z-score [20] was -0.0241.

`CC(C)C[C@@H]1NC(=O)[C@@H]2C[C@H](C(=O)NCCCCN(C)C)[C@H](c3cccc(OCCO)c3)N2C1=O` showed a composite z-score [1] of 0.0116, a composite z-score [2] of 1.47 and a composite z-score [3] of -0.143. The composite z-score [4] was -0.242, the composite z-score [5] was -0.416 and the composite z-score [6] was 0.204. For the same compound, the composite z-score [7] was 1.19, the z-score [8] was 6.17 (inactive) and the composite z-score [9] was -0.612. The composite z-score [10] was -0.192, the composite z-score [11] was 0.751 and the z-score [12] was -1.01 (inactive). For the same compound, the z-score [13] was 0.162 (inactive), the z-score [14] was -1.01 (inactive) and the composite z-score [15] was 2.85. For the same compound, the z-score [16] was 0.659 (inactive), the composite z-score [17] was -0.0258 and the composite z-score [18] was 0.592. The composite z-score [19] was -0.087 and the composite z-score [20] was -0.183.

Compound `Cc1ccc(S[C@]2(C(=O)O)CC(=O)N(C3Cc4ccccc4C3)[C@@H]2c2ccc(CO)cc2)cc1` has a composite z-score [1] of 0.377, a composite z-score [2] of 0.477 and a composite z-score [3] of 0.0015. It also gave a composite z-score [4] of -0.179, a composite z-score [5] of -0.267 and a composite z-score [6] of 0.915. The composite z-score [7] was 0.184, the z-score [8] was 0.177 (inactive) and the composite z-score [9] was -0.117. The composite z-score [10] was -0.134, the composite z-score [11] was 1.04 and the z-score [12] was 0.137 (inactive). The z-score [13] was -1.36 (inactive), the z-score [14] was 0.448 (inactive) and the composite z-score [15] was 2.98. The z-score [16] was 0.618 (inactive), the composite z-score [17] was 0.126 and the composite z-score [18] was -0.98. It also gave a composite z-score [19] of -0.472 and a composite z-score [20] of -0.185.

`Cn1cccc1C(O)C1C=CC2C(=O)NC(=O)C2N1Nc1ccc(Cl)cc1Cl` (stereo not given) showed a composite z-score [1] of 0.435, a composite z-score [2] of 0.263 and a composite z-score [3] of 0.167. It also gave a composite z-score [4] of 0.68, a composite z-score [5] of 1.68 and a composite z-score [6] of 2.04. The composite z-score [7] was 1.15, the z-score [8] was 0.978 (inactive) and the composite z-score [9] was 1.92. For the same compound, the composite z-score [10] was 0.107, the composite z-score [11] was 1.04 and the z-score [12] was -0.477 (inactive). The z-score [13] was -1.81 (inactive), the z-score [14] was -0.356 (inactive) and the composite z-score [15] was 3.52. The z-score [16] was -2.82 (inactive), the composite z-score [17] was 0.673 and the composite z-score [18] was 0.405. It also gave a composite z-score [19] of 1.05 and a composite z-score [20] of 0.0201.
